Bioassay records: PubChem BioAssay, National Center for Advancing Translational Sciences (NCATS)
AmpC inh detg – qHTS Inhibitors of AmpC Beta-Lactamase (assay with detergent). P00811. AmpC hydrolysis of nitrocefin, absorbance 480 nm, 0.01% Triton. Potency, µM (titrated, usually from 114 µM), inactives show at the highest dose activity change, negative = inhibition, most hits filed as inhibitors. hit rate 0.041% among 370,000. AID 485294, 2010;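 further: 0% = no-compound wells and -100% = no-enzyme wells; nearly all actives have a fitted effect of over 25% in size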
Target sequence (P00811 whole entry, looked up): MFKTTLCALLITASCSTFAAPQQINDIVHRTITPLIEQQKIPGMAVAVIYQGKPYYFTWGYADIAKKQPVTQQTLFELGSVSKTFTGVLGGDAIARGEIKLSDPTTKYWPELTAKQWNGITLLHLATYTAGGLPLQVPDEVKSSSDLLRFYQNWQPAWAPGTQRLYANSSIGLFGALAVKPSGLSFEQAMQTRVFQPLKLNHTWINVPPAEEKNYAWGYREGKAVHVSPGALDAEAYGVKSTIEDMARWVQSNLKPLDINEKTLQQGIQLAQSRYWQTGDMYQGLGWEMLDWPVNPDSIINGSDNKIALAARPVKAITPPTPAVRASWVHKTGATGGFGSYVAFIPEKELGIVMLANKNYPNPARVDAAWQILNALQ
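AmpC (5.3 nM in the dispensed reagent) in 20 mM phosphate pH 7.0 with 0.01% (detergent screen) or 0.0001% Triton X-100 was preincubated with compounds for 15 min at room temperature. Nitrocefin was then added from an 800 uM solution, and hydrolysis was followed at 480 nm.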
TbPYK inhibitor – qHTS of Trypanosoma Brucei Inhibitors; pyruvate kinase (Trypanosoma brucei), Q57TT1; TbPYK enzyme, Kinase-Glo Plus ATP luminescence, 45 min; Potency, µM (doses to about 76.8 µM), for the others: top-dose activity, negative = inhibition, most hits filed as inhibitors; hit rate 0.12% among 410,000; AID 624173, 2012; further: on the % scale 0 is the no-effect control and ±100 the full control effect; nearly all actives have a fitted effect of over 50% in size
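Assay buffer: 50 mM TEA pH 7.2, 100 mM KCl, 10 mM MgCl2, 0.05% BSA, 0.01% Tween-20. Pyruvate kinase from T. brucei plus substrate met compound, then ADP (130 uM final). Luminescence was read post 45 min RT.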
SARS PLP yeast – qHTS of Yeast-based Assay for SARS-CoV PLP. hit rate 0.19% among 330,000. AID 485353, 2010. Potency, µM (series often up to 32.9 µM), for inactives: top-dose activity, positive = growth rescue, usual class: activators. S. cerevisiae expressing SARS-CoV PLpro, growth rescue; calls by dose curve; further: 0% is about no effect; nearly all actives have a fitted effect of over 55% in size
Sm TGR inh – qHTS Assay for the Inhibitors of Schistosoma Mansoni Peroxiredoxins | Schistosoma mansoni thioredoxin glutathione reductase (TGR), Q962Y6 | purified TGR, DTNB reduction, TNB absorbance 405 nm | Potency, µM (doses to about 114 µM), for the others: at the top dose activity change, negative = inhibition, usual class: inhibitors | hit rate 3% among 360,000; further: on the % scale 0 is the no-effect control and ±100 the full control effect; nearly all actives have a fitted effect of over 60% in size
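TGR 20 nM + NADPH 100 uM (dispensed conc.), cpd preinc 15 min RT; start with NADPH (500 uM addition) then DTNB (15 mM addition). Kinetic TNB absorbance, 405 nm filter. Four-parameter Hill fit across titration.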
RE007 growth inh – qHTS Assay for Inhibitors of the HIV-1 protein Vpr. S. pombe RE007 Vpr strain, BacTiter-Glo ATP luminescence, 24 h. Potency, µM (series often up to 92.2 µM), for inactives: at the top dose activity change, negative = less growth, usual class: inhibitors. hit rate 0.21% among 360,000. AID 651644, 2012; active means well fitted falling curve with a large enough effect; inconclusive means small, poorly fitted or top-dose-only effect; inactive means no such curve, though single readings can be large or run the other way; further: on the % scale 0 is the no-effect control and ±100 the full control effect; nearly all actives have a fitted effect of over 50% in size
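Fission yeast RE007 carrying one integrated HIV-1 vpr copy, seeded at OD 0.01 in PMG+AL medium with 23 nL pinned compound. Grown 24 h at 30 degrees; viability read by BacTiter-Glo luminescence after 5 min.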
AmpC inh no detg – qHTS Inhibitors of AmpC Beta-Lactamase (assay without detergent). P00811. hit rate 0.52% among 330,000. Potency, µM (titrated, usually from 57.1 µM), inactives show top-dose activity change, negative = inhibition, most hits filed as inhibitors. AmpC nitrocefin hydrolysis, absorbance 480 nm, 0.0001% Triton. AID 485341, 2010;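 further: plate controls were no compound for no effect and no enzyme for full effect; nearly all actives have a fitted effect of over 20% in size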
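20 mM phosphate pH 7.0 + 0.01% (detergent screen) or 0.0001% Triton X-100; 5.3 nM AmpC reagent; cpd preinc 15 min RT; nitrocefin (800 uM stock) to start; A480 q20 s × 4 min; Activity was normalised to no-enzyme and no-compound control wells.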
An asterisk follows results filed as active; ? = inconclusive; / = no result shown. An excerpt weighted towards active compounds, which were near 3.3% of everything screened. Unless noted, the call rests on the fitted dose curve; in most records, active means well fitted curve in the direction sought with a large enough effect; inconclusive means small, poorly fitted or top-dose-only effect, or another doubt; inactive means no such curve, though single readings can be large; an effect the other way counts as inactive or inconclusive. Potency means the concentration at half of the fitted maximal effect.

SMILES	AmpC inh detg	TbPYK inhibitor	SARS PLP yeast	Sm TGR inh	RE007 growth inh	AmpC inh no detg
C=CCNc1nnc(SC2CC(=O)N(c3ccc(OC)cc3)C2=O)s1 (stereo not given)	-12%	-17%	-33%	2.8µM*	?	-16%
CCCNC(=O)C1CCC(Cn2c(=O)c3sccc3n(Cc3cccc(OC)c3)c2=O)CC1 (stereo not given)	13%	3%	/	-1%	/	/
C=CCOc1cc(Cl)ccc1C(=O)NCCN(CC)CC	/	0%	/	/	/	/
COc1ccc(-c2nc3scc(CCNC(=O)c4cccc(Br)c4)n3n2)cc1	-6%	-13%	/	?	/	/
COc1ccc(NC(=O)CSc2ncc3c(n2)-c2ccccc2N(C)S3(=O)=O)cc1Cl	1%	1%	/	10%	/	/
CC(=O)C1=C(C)OC(N)=C(C#N)C1c1cccc2ccccc12 (stereo not given)	-4%	-1%	0%	11µM*	-2%	-24%
Cc1nn2c(C)c(C(=O)NCc3cccc(Br)c3)cnc2c1-c1ccccc1	-1%	-1%	/	-9%	/	/
CCC(=O)Nc1nnc(S(=O)(=O)N(C)Cc2ccco2)s1	1%	-15%	2%	35µM*	11%	-24%
Cc1cc(C)n(CC(=O)O)c(=O)c1[N+](=O)[O-]	8%	-11%	0%	40µM*	18%	-20%
O=C(COC(=O)C1CC(=O)N(c2ccccc2)C1)c1ccccc1 (stereo not given)	?	-4%	-12%	6%	-7%	1.4µM*
Cc1ccc(NC(=O)COC(=O)/C=C/c2ccco2)cc1S(=O)(=O)N(C)C	-9%	-12%	-10%	25µM*	/	-19%
COc1ccccc1NC(=O)c1ccc2c(c1)C(=O)N(c1ccccc1OC)C2=O	0%	-3%	-4%	0%	7%	14%
COc1ccc(Cc2n[nH]c(=S)n2-c2ccc3c(c2)OCCO3)cc1	-1%	?	-1%	7%	11%	-15%
Cc1[nH]n(-c2ccccc2)c(=S)c1C=Nc1ccc([N+](=O)[O-])cc1	-6%	2.8µM*	-10%	-25%	39%	-16%
Cc1cc(C)n2c(Nc3ccccc3)c(-c3ccccc3)nc2n1	14%	-4%	/	-4%	/	/
O=C1/C(=C\c2ccccc2)CCC/C1=C/c1ccccc1	/	3%	/	/	-24%	/
Cc1ccc(-c2nn(-c3ccccc3)cc2C(=O)O)o1	-5%	/	0%	20µM*	/	-31%
COc1ccc(/C=C(/CC(=O)NCc2ccc(Cl)cc2)c2nc3ccccc3s2)cc1	3%	1%	-26%	3%	13%	18µM*
COC(=O)CCC(=O)OC1(C)C(=O)C2=CN(C(CO)CO)C(c3ccc(OC)cc3)=CC2=C(Br)C1=O (stereo not given)	-1%	/	-2%	?	/	63%
CSc1nnc(N2C(=O)C(O)=C(C(=O)c3ccco3)C2c2ccccc2F)s1 (stereo not given)	3%	?	13%	?	4%	-20%
Cc1cccc(CNC(=O)c2ccc3nc(-c4ccccc4)c(-c4ccccc4)nc3c2)c1	-9%	6%	/	4%	/	/
Cc1ccc(S(=O)(=O)c2nc(S(C)(=O)=O)sc2N(C)C)cc1	7%	-9%	3%	25µM*	1%	-8%
CC(C)C[C@H]1C(=O)N2CCCC2[C@]2(O)O[C@](NC(=O)[C@@H]3C=C4c5cccc6[nH]cc(c56)CC4N(C)C3)(C(C)C)C(=O)N12 (stereo not given in full)	?	-11%	-2%	10µM*	-8%	94%
